Screens: PubChem, several laboratories
Rows were chosen to be rich in hits. Some 3% of all compounds tested hit in one or more screens of this group.
NALP3 yeast inh = inhibitors of NALP3 inflammasome in yeast | Yeast reconstituted NLRP3/ASC/caspase-1, beta-gal luminescence, 24 h | inhibition, % at 10 µM | hit rate 0.39% among 330,000 | AID 2825;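 active = inhibition of 50% or more; inactive = inhibition below 50%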
Bfl-1 A1 inh = inhibitors of the anti-apoptotic protein A1, read as caspase activation. MEF A1-2A-BIM cells, Caspase-Glo 3/7 luminescence, 3 h; percent of clofoctol response, vehicle zero. AID 2462. hit rate 0.066% among 330,000. caspase activation, % (test concentration not listed);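 active = over half of replicate activation scores above 10%, or exactly half above 10 with the replicate mean above 10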
CHT block = human CHT choline transport inhibition; Q9GZV3; CHT-expressing cells, membrane potential dye, choline response; active compounds read low; B-score at 10 µM; hit rate 0.86% among 310,000; AID 488975;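 active = B-score over 3 SD under the library average, and starting fluorescence ratio not unusually high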;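 also: choline stimulus applied at its EC90 after an EC20 pre-addition; B-score computed on integrated fluorescence ratio after choline addition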
Target sequence (Q9GZV3 whole entry, looked up): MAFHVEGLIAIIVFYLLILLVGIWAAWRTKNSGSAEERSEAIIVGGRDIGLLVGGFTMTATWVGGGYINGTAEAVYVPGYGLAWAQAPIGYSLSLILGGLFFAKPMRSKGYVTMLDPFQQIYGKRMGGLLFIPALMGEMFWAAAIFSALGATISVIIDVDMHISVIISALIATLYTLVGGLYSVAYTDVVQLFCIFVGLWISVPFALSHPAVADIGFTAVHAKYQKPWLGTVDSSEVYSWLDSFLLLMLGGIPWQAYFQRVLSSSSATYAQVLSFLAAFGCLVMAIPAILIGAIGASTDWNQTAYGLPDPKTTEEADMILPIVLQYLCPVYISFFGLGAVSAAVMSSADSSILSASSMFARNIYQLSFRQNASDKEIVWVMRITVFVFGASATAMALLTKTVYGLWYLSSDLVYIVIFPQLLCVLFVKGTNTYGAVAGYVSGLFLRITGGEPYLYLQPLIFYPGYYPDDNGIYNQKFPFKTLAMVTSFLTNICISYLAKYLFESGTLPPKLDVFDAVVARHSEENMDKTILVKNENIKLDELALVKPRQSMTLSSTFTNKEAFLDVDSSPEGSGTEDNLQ
NALP1 inh = inhibitors of NALP1 inflammasome in yeast. S. cerevisiae NALP1/ASC/caspase-1 growth, X-gal OD620, 72 h. hit rate 0.61% among 280,000. inhibition, % at 10 µM; in the data active = inhibition mostly above about 24%, no sharp cut-off; inactive = mostly below about 32%
SUMO Mot1 rescue = inhibitors of SUMOylation pathway: yeast Mot1-301 growth rescue. growth rescue, % at 18.8 µM. hit rate 1% among 320,000. S. cerevisiae Mot1-301 growth rescue, ATP luminescence, 38.5C; percent above DMSO median, 100 means doubled;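 active = every valid replicate shows activation above 250% relative to neutral control wells; inactive = the rest, any valid replicate at or below 250%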
CHT PAM = allosteric activators of human choline transporter CHT; Q9GZV3; CHT-expressing cells, membrane potential dye, choline EC20; active compounds read high; LV-AA mutant CHT in HEK293 cells; B-score at 10 µM; hit rate 0.49% among 310,000; AID 488977;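 active = initial fluorescence not abnormally high and integrated response B-score, plate-corrected, over 3 SD above library mean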
CHT inh conf = human CHT inhibition, confirmatory screen; shares compounds with CHT block; CHT-expressing cells, choline membrane potential dye; LV-to-AA substituted CHT, HEK293 cells; CHT activity remaining % of control (active compounds read low), % at 10 µM; hit rate 70% among 2,400; AID 493221;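 active = choline transporter activity left, mean of duplicates at 10 µM, below buffer-only control mean minus 3 SD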;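 also: depolarization triggered by choline at its EC90 following an EC20 pre-addition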
HEK293 MPD ctr = counter-screen for CHT inhibitors: effect in parental HEK293 cells | shares compounds with CHT block | membrane potential dye, choline response; active = decrease or increase beyond buffer ±3SD | membrane potential ratio readout (active if shifted either direction beyond buffer ±3SD; no single direction) at 10 µM | hit rate 4% among 2,400;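 also: parental cells lack the transporter so any hit is non-specific; ratio is peak minus trough fluorescence over baseline after EC90 choline challenge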
Each line names hits and unclear results; the compound was inactive in the other large screens (follow-up assays come after a bar, where shown).

COc1ccccc1C(CNC(=O)c1cccc(S(=O)(=O)NCc2ccccc2)c1)N(C)C (configuration not stated)	none (no result: NALP1 inh)
COc1ccc(C(=O)NC(C)CCn2cccn2)cc1OC1CCN(C(C)C)CC1 (configuration not stated)	CHT block -9.8 | CHT inh conf 13% | HEK293 MPD ctr inactive
O=C1C=CC(=O)N1	none (no result: NALP1 inh)
CC1CCCCC1NC(=O)CSc1nnc(COc2ccc(Cl)cc2)o1 (configuration not stated)	none
CC(C)(C)OC(=O)NCCCCCc1nnc(SCC(N)=O)o1	CHT block -6.3 | CHT inh conf inactive | HEK293 MPD ctr inactive
COc1ccc2c(c1)C(c1ccc(Cl)cc1)NC(=O)C2 (configuration not stated)	none (no result: NALP1 inh)
OCCn1nc(-c2ccccc2)cc1-c1ccccc1	CHT block -9.34 | CHT inh conf 25.9% | HEK293 MPD ctr inactive
O=C(CSc1nc(=O)n2ccccc2n1)N1CCCCCC1	none (no result: NALP1 inh)
CCn1c(SCc2nc(-c3ccccc3)no2)nnc1-c1ccco1	CHT block -5.2 | CHT inh conf 55% | HEK293 MPD ctr inactive
CC(C)c1ccc(NC(=O)C2CSC3(C)CCC(=O)N23)cc1 (configuration not stated)	none
CC1=NN(c2ccccc2)C(=O)/C1=C/c1ccc(-c2ccc(C)c(C(=O)O)c2)o1	CHT block -6.2 (no result: NALP1 inh) | CHT inh conf 42% | HEK293 MPD ctr inactive
CCOC(=O)c1sc2ncn(/N=C/N(C)C)c(=O)c2c1C	none
Cc1ccc(C2CC2C(=O)NNC(=S)Nc2cccc(Cl)c2)cc1 (configuration not stated)	CHT block -12 | CHT inh conf 43% | HEK293 MPD ctr inactive
CC1CCC(NC(=O)c2cccc(S(=O)(=O)N3CCN(C)CC3)c2)CC1 (configuration not stated)	CHT block -12.8 (no result: NALP1 inh) | CHT inh conf 9.1% | HEK293 MPD ctr inactive
COc1ccc(NC(=O)CSCC(=O)N2CCCc3ccccc32)cc1	none (no result: NALP1 inh)
CC(NC(=O)Cn1nc(-c2ccccc2)c2ccccc2c1=O)c1ccccc1 (configuration not stated)	CHT block -5.2 | CHT inh conf 69% | HEK293 MPD ctr inactive
CCCCC(Br)C(=O)Nc1ccc(S(=O)(=O)Nc2cc(C)nc(C)n2)cc1 (configuration not stated)	CHT block -5.77 | CHT inh conf 14.5% | HEK293 MPD ctr inactive
COc1ccc(C(=O)C[n+]2cccc(Br)c2)cc1	CHT block -19 | CHT inh conf -0.1% | HEK293 MPD ctr inactive
OCCOc1cccc(CN2CCC(CO)(CCOc3ccccc3)CC2)c1	CHT block -10 | CHT inh conf inactive | HEK293 MPD ctr inactive
COc1c(N2CCN(C(=S)Nc3ccc(F)cc3)C(C)C2)c(F)cc2c(=O)c(C(=O)O)cn(C3CC3)c12 (configuration not stated)	none
N#Cc1cn(N2CCCCC2)c(=O)[nH]c1=O	none
COc1cc(C(=O)NC(C)c2ccc(-n3ccnc3)cc2)cc(OC)c1C (configuration not stated)	none
Cc1cc(C)c(NC(=O)COC(=O)c2cccc3c2C(=O)c2ccccc2C3=O)c(C)c1	CHT block -5.1 | CHT inh conf inactive | HEK293 MPD ctr inactive
COc1ccc(C(=O)NC(C)Cc2cnccn2)cc1OC1CCN(C(C)C)CC1 (configuration not stated)	CHT block -7 | CHT inh conf 28% | HEK293 MPD ctr inactive
Cc1ccc(NC(=S)NNC(=O)C2CC2c2ccc(C)cc2)cc1 (configuration not stated)	CHT block -5.5 | CHT inh conf 58% | HEK293 MPD ctr inactive
O=C(NNC(=S)Nc1ccc(F)cc1)C1CC1c1ccc(Cl)cc1 (configuration not stated)	CHT block -9.8 | CHT inh conf 14% | HEK293 MPD ctr inactive
